Assay [1] can be described thus: qHTS assay to identify small molecule agonists of the hypoxia (HIF-1) signaling pathway - cell viability counter screen (AID 1224844; calls by dose curve; also: nearly all actives have a fitted effect of over 50% in size; also: potency is read from the fitted curve at half-maximal effect). Summed up: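 Same wells as the HIF-1 reporter screen; ME-180 cells carrying HRE-bla, 17 hr treatment at 37C; CellTiter-Glo luminescence read after 30 min at room temperature.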
On the technique in general: In qHTS, concentration-response curves come from the screen itself.

Assay [2] in a line: qHTS assay to identify small molecule agonists of the hypoxia (HIF-1) signaling pathway (AID 1224846; active = well fitted activation curve with a large enough effect in the signal ratio in the repeat runs, not every such curve was filed as active; the % refers to the signal ratio). A digest of the protocol:
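In ME-180 cells bearing an HRE-bla construct, 17 h treatment with DMSO-dissolved compounds at 37C was followed by CCF4-AM loading to quantify reporter induction.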

Assay [3] in a line: qHTS assay to identify small molecule agonists of H2AX - cell viability counter screen (AID 1224847; calls by dose curve; also: nearly all actives have a fitted effect of over 30% in size; also: potency is read from the fitted curve at half-maximal effect; as to activity change, negative = cytotoxicity: top concentration of the series differs between compounds). Summed up: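 CHO-K1 wt, 1000 cells/well, o/n 37C; cpds 15 conc, 3 h 37C, 0.76% DMSO; CellTiter-Glo, 30 min RT, luminescence.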
Assay [4] can be described thus: qHTS assay to identify small molecule antagonists of the estrogen related receptor (ERR) signaling pathway from Tox21 library (AID 1224848). Also: nearly all actives have a fitted effect of over 50% in size. Also: potency is read from the fitted curve at half-maximal effect. A digest of the protocol: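 Tox21 10K compounds in DMSO tested for ERR pathway antagonism in NTP's ERR cell line; 18 h, 37 C exposure; ONE-Glo luminescence.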
The nature of assay [5]: qHTS assay to identify small molecule agonists of the estrogen related receptor (ERR) signaling pathway from Tox21 library (AID 1224849; calls by dose curve; also: nearly all actives have a fitted effect of over 15% in size). Conditions: ERR reporter cell line, ONE-Glo luciferase, 18 h; at 92.4 µM (top of the series) unless noted. A digest of the protocol:
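Reporter cells (ERR, NTP source) treated with Tox21 10K compounds 18 h, 37 C. Readout: ONE-Glo luminescence, 30 min RT.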

Assay [6] can be described thus: qHTS RealTime-Glo MT Cell Viability Assay in HEK293 cells - 32 hour (AID 1224868). Also: nearly all actives have a fitted effect of over 50% in size. Also: potency is read from the fitted curve at half-maximal effect. As to activity change, negative = cytotoxic: top concentration of the series differs between compounds. A digest of the protocol:
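Reads taken at 0, 8, 16, 24, 32 and 40 h from the same wells. HEK293 cells (600/well) carried RealTime-Glo reagents from seeding, with compound added after a 5 h settle at 37 C.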

Assay [7] can be described thus: A CellTox Green Cytotoxicity Assay to monitor cytotoxicity in HEK293 cells - 0 hour (AID 1224869). Also: nearly all actives have a fitted effect of over 50% in size. Summed up:
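Homogeneous no-lysis format: HEK293 cell suspension mixed with CellTox Green reagent, seeded, incubated 5 h at 37 C/5% CO2, then dosed by pintool with compound in DMSO.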

Assay [8] in a line: qHTS RealTime-Glo MT Cell Viability Assay in HepG2 cells - 40 hour (AID 1224870). Also: nearly all actives have a fitted effect of over 50% in size. Summed up:
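HepG2 cells mixed with RealTime-Glo MT reagents (NanoLuc plus cell-permeant prosubstrate) were seeded at 600 cells/well, incubated 5 h at 37 C/5% CO2, then pinned with compounds in DMSO; nonlytic luminescence tracked viability during 40 h treatment.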

Assay [9] can be described thus: qHTS RealTime-Glo MT Cell Viability Assay in HepG2 cells - 24 hour (AID 1224867). Also: nearly all actives have a fitted effect of over 50% in size. Summed up: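 HepG2 suspension premixed with RealTime-Glo reagents is plated at 600 cells per well and left 5 h at 37 C/5% CO2. Compounds in DMSO then go in, and bioluminescence reflecting viable cell number is recorded over 40 h.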
Assay [10] in a line: qHTS assay to identify small molecule agonists of H2AX (AID 1224845; active = well fitted activation curve with a large enough effect in the signal ratio in the repeat runs, not every such curve was filed as active; the % refers to the signal ratio). Summed up:
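Wild-type CHO-K1 cells plated overnight, then exposed 3 hr at 37C to compounds at 15 concentrations (0.76% DMSO). Lysed, then HTRF anti-pH2AX(S139)-cryptate/anti-H2AX-d2 detection after 24 hr at room temperature; emissions 665 and 620 nm.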

A number with no mark means an inactive call. Results filed as inconclusive are left out. The source made the active and inactive calls. Unless noted, calls follow the shape of the dose curve; as a rule, active = well fitted curve in the direction sought with a large enough effect in the repeat runs; inconclusive = weak or mixed curves; inactive = no such curve, though single readings can be large; an effect the other way counts as inactive or inconclusive.
% is scaled to controls: 0 for no effect and ±100 for the full control effect.

In the case of `O=C(c1ccc(F)cc1)C1CCN(CCn2c(=S)[nH]c3ccccc3c2=O)CC1`, the Potency in [1] is 21.3 µM (active); in assay [3], 49.2 µM (active); in assay [4], 26.6 µM (active); in [6], 5.35 µM (active). In addition, the Potency entry in [2], in assay [7] and in assay [8] was “inactive” throughout. In addition, the activity change, positive = activation in [5] is -56.8% [at 42.5 µM].

`Nc1ccc(N)c2c1C(=O)c1ccccc1C2=O`: the Potency result in assay [1], in assay [2], in assay [9], in assay [7] and in assay [8] was “inactive” each time. Moreover, the Potency is 50.5 µM (active) in assay [3] and 43.3 µM (active) in [4].

Consider `CCN(CC)CCOC(=O)C(c1ccccc1)C1CCCCC1` (stereo not given), for which the Potency result in assay [1], in assay [2], in [7] and in assay [8] was “inactive” each time. The Potency in assay [3] is 49.2 µM (active).

`Nc1cc(C(=O)O)c(O)c(S(=O)(=O)O)c1`: the Potency entry in assay [1], in [2], in assay [3], in [4], in assay [9] and in assay [6] was “inactive” each time. The Potency result in assay [7] and in assay [8] was “inactive” each time.

With `COc1cc(Cl)c(OC)cc1N`, the Potency entry in assay [1], in [2], in [9], in assay [6], in assay [7] and in [8] was “inactive” in each case.

Regarding `CCOc1ccc(O)cc1`, the Potency entry in assay [1], in assay [2], in assay [9], in [7] and in assay [8] was “inactive” throughout.

Turning to `CCCCCCCCCCCCCCOS(=O)(=O)O`, the Potency in assay [1] was 54.9 µM (active). For the same molecule, the Potency entry in [10], in assay [9], in [7] and in assay [8] was “inactive” throughout.

For the molecule `N=c1ccn2c(n1)O[C@H]1[C@H](O)[C@@H](CO)O[C@H]12`, the Potency entry in assay [1], in assay [2], in assay [4], in [9], in assay [6] and in assay [7] was “inactive” each time. For the same molecule, the Potency result in [8] was “inactive”.

`O=C(Nc1ccccc1)c1ccccc1O`: the Potency result in assay [1], in [10], in assay [9] and in [7] was “inactive” each time. Also, the activity change, positive = activation in [5] is -30.7%.

Turning to `Brc1c2ccccc2cc2ccccc12`, the Potency entry in [1], in assay [10], in [9], in assay [7] and in [8] was “inactive” throughout.

In the case of `Cc1oc(-c2ccccc2)nc1CCOc1cccc2c1ccn2CCC(=O)O`, the Potency result in [1], in assay [2], in assay [3], in [9], in [6] and in [7] was “inactive” throughout. In [8], the Potency result was “inactive”.

`Clc1ccc(Cn2c(CN3CCCC3)nc3ccccc32)cc1`: the Potency entry in assay [1], in assay [10], in assay [7] and in assay [8] was “inactive” each time.

With `CCCCNc1ccc(C(=O)OCCOCCOCCOCCOCCOCCOCCOCCOCCOC)cc1`, the Potency entry in [1], in assay [10], in assay [7] and in assay [8] was “inactive” in each case.

Take `Brc1c2ccccc2c(Br)c2ccccc12`: the activity change, negative = cytotoxicity is -13.7% [at 6.97 µM] in assay [1], 5.06% [at 14 µM] in [3] and 2.73% [at 6.97 µM] in [9]. Besides, the activity, negative = inhibition in assay [4] was 4.96% [at 8.39 µM]. For the same molecule, the activity change, positive = activation in [5] was 2.61% [at 8.39 µM]. In addition, the values for the activity change, negative = cytotoxic in assay [6] and in assay [8] were 4.29% [at 6.97 µM] and 1.43% [at 6.97 µM], respectively. Besides, the cytotoxicity in [7] is 0.676% [at 6.97 µM].

Take `CCCNCC(O)COc1ccccc1C(=O)CCc1ccccc1` (stereo not given): the Potency result in assay [1], in assay [10], in assay [9], in assay [7] and in assay [8] was “inactive” in each case. The Potency in assay [6] was 2.39 µM (active).

Consider `CCCCCCCCCc1ccc(OCCOCCO)cc1`, for which the Potency result in assay [1] and in [7] was “inactive” throughout. Besides, the Potency was 37.6 µM (active) in assay [3] and 1.15 µM (active) in assay [6].

Turning to `COc1cc2c(cc1OC)C(C(C(=O)N(CCc1ccc(OC)c(OC)c1OC)CCc1ccc(OC)c(OC)c1OC)c1ccccc1)=NCC2` (stereo not given), the Potency entry in [10], in [2] and in assay [7] was “inactive” in each case. The results for the Potency in [4] and in assay [6] were 26.6 µM (active) and 3.38 µM (active), respectively.

Regarding `CNCCCN1c2ccccc2CCc2ccccc21`, the Potency entry in assay [10] and in assay [3] was “inactive” each time.

For `COc1cc(C(=O)OCCCN2CCCN(CCCOC(=O)c3cc(OC)c(OC)c(OC)c3)CC2)cc(OC)c1OC`, the Potency result in [10], in [2], in [3], in [4], in assay [9] and in assay [7] was “inactive” in each case. Besides, the Potency result in assay [8] was “inactive”. Moreover, the activity change, positive = activation in [5] is -15% [at 42.5 µM]. The Potency in assay [6] was 9.52 µM (active).

For `CCCOC(C(=O)OC1CCN(C)CC1)(c1ccccc1)c1ccccc1`, the Potency entry in assay [10], in assay [2], in [3], in assay [9], in assay [7] and in assay [8] was “inactive” throughout.

On to `O=C(Cl)c1cc(C(=O)Cl)cc(C(=O)Cl)c1`, for which the Potency entry in [10], in assay [3] and in assay [7] was “inactive” each time. For the same molecule, the Potency in [6] is 49 µM (active).

Consider `Cc1cccc(C)c1OCC(=O)N[C@@H](Cc1ccccc1)[C@@H](O)C[C@H](Cc1ccccc1)NC(=O)[C@H](C(C)C)N1CCCNC1=O`, for which the Potency entry in [2], in assay [9] and in [8] was “inactive” throughout. For the same molecule, the Potency was 23.7 µM (active) in assay [4] and 23.9 µM (active) in assay [6]. Moreover, the activity change, positive = activation in assay [5] is -59.8% [at 42.5 µM].

Turning to `CCC(CC)Nc1ccc(C)c(C)c1`, the Potency entry in assay [10], in assay [2], in [9] and in [8] was “inactive” throughout.

`CCCCCCCCCCCCN1CCCCCC1=O`: the Potency result in assay [10], in assay [9], in [7] and in [8] was “inactive” each time. Also, the activity change, positive = activation in assay [5] was -23.3%.

Turning to `CCC(=O)O[C@]1(C(=O)CCl)[C@@H](C)C[C@H]2[C@@H]3CCC4=CC(=O)C=C[C@]4(C)[C@@]3(F)[C@@H](O)C[C@@]21C`, the Potency entry in [10], in [2], in assay [3], in [7] and in assay [8] was “inactive” each time. Besides, the activity change, positive = activation in assay [5] was -18.7% [at 42.5 µM].

On to `C[C@@H]1C[C@H]2[C@@H]3CCC4=CC(=O)C=C[C@]4(C)[C@@]3(F)[C@@H](O)C[C@]2(C)[C@@]1(O)C(=O)COC(=O)c1ccncc1`, for which the Potency entry in assay [10], in assay [2], in [3], in assay [9], in assay [6] and in assay [7] was “inactive” in each case. In [8], the Potency entry is “inactive”.

In the case of `CCOC(=O)C1=C[C@]2(CC)CCCN3CCc4c(n1c1ccccc41)[C@@H]32`, the Potency result in assay [2], in assay [3], in assay [9], in [7] and in [8] was “inactive” in each case.

For `CN1CCC(=C2c3ccccc3Sc3ccccc32)CC1`, the Potency result in assay [10], in assay [3], in assay [4], in assay [9] and in [8] was “inactive” each time. Moreover, in assay [5], the activity change, positive = activation was 1.79% [at 42.5 µM].

`CC(C)Nc1ccc(NC(C)C)c2c1C(=O)c1ccccc1C2=O`: the Potency result in assay [2], in assay [9], in [6], in assay [7] and in assay [8] was “inactive” in each case. Moreover, the Potency in [3] is 26.3 µM (active).

(Values after PubChem BioAssay (Tox21).)
